The campaign covered roughly 350,000 compounds. About 31,000 (8.9%) were called active. Not shown: some 15% with an inconclusive outcome. Calls come from the whole dose curve; as a rule, active = well fitted inhibition curve with a large enough effect; inconclusive = small, poorly fitted or top-dose-only effect; inactive = no such curve, though single readings can be large or run the other way. Many of the other results were omitted from the sample, so actives are more common in it than they were.
Molecular target: Histone-lysine N-methyltransferase EHMT2 (Homo sapiens) (UniProt Q96KQ7)
Sequence (Q96KQ7 913-1193 limits assumed): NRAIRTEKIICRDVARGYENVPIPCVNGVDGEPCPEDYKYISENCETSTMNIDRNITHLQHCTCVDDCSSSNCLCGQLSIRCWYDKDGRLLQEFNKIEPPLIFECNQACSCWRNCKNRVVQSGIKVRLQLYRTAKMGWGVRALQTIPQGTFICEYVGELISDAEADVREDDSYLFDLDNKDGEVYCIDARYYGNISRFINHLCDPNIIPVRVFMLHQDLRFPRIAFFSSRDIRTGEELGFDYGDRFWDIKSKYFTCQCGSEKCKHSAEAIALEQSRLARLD
Assay: qHTS Assay for Inhibitors of Histone Lysine Methyltransferase G9a; note: nearly all actives have a fitted effect of over 75% in size
Details: G9a H3K9 monomethylation, AlphaScreen, 2 h; series mostly up to 59 µM; activity, negative = inhibition: at the top concentration
Outline: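 AlphaScreen read-out: biotin-H3K9 peptide (500 nM) methylation by 20 nM enzyme with 20 uM SAM, 2 h at room temperature after 15 min compound preincubation; anti-monomethyl H3K9 antibody plus donor/acceptor beads, 10 min dark.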
% is set by controls: 0 for no effect and ±100 for the full control effect; potency is the fitted concentration of half-maximal effect.

activity, negative = inhibition, inactive:
O=C(c1ccc(Cl)nc1)N1CCN(S(=O)(=O)c2ccc3c(c2)OCCO3)CC1 -21.6% [at 12.7 µM]
CC(CNC(=O)c1nnc(Cc2cccc(F)c2)o1)c1ccccc1 (centres undefined) -21.9%
Cc1ccc(OCCNC(=O)CN2C(=O)NC3(CCCC3)C2=O)cc1 19.1% [at 2.33 µM]
CSc1ccccc1OCc1cc(C(=O)N(C)CCc2c(C)n[nH]c2C)no1 43.1% [at 0.0925 µM]
CC(C)(C)OC(=O)NCCCCCNC(=O)c1nc[nH]c1C(=O)NCc1ccccc1 24.5% [at 2.33 µM]
Cc1cc(C)c(NC(=O)CN2C(=O)c3cccnc3Oc3ccc(Cl)cc32)c(C)c1 4.24%
Cc1cc(C)cc(NS(=O)(=O)c2ccc(-c3cc(C)no3)s2)c1 -5.96%
CCOc1ccc(CNC(=O)C2CCCN(S(=O)(=O)N(CC)c3ccc(OCC)cc3)C2)cc1 (centres undefined) -17.3%
COc1ccc(C(=O)CSc2nc(C)cc(C)n2)cc1[N+](=O)[O-] 14.2%
COc1ccc(-c2nn(-c3ccccc3)cc2C(=O)Nc2nc(CC(C)=O)ns2)cc1 -1.95%
Cc1ccc2[nH]c(=O)c(CN(CCCN(C)C)C(=O)Nc3cccc(Cl)c3)cc2c1 9.59%
COc1ccc2oc(=O)cc(CN3CCOCC3)c2c1 20.4% [at 0.501 µM]
Cc1ccc(Cl)cc1-c1ccc(/C=N/n2cnnc2)o1 14.3%
COC(=O)[C@@]12CCCN1[C@H](c1ccc(-c3ccc(F)cc3)c(OC)c1)[C@H]1C(=O)N(C)C(=O)[C@H]12 17.2% [at 2.33 µM]
Cc1ccc(S(=O)(=O)N2[C@@H](c3cccc(Cl)c3)C(C(=O)O)=CC[C@H]2c2ccc(Cl)c(Cl)c2)cc1 13.5% [at 2.33 µM]
O=c1c2cc(Br)ccc2nc(-c2cccc(Cl)c2)n1O -6.02% [at 102 µM]
CN(Cc1ccccc1)C(=O)COc1ccccc1 -14%
Cc1ccc(C(=O)C(C)OC(=O)Cc2n[nH]c(=O)c3ccccc23)cc1C (centres undefined) 13.1% [at 2.33 µM]
Cc1ccc(C2(C)NC(=O)N(CC(=O)Nc3ccccc3C(=O)N3CCCCC3)C2=O)cc1 (centres undefined) -31.9% [at 102 µM]
Cc1ccc(S(=O)(=O)N[C@@H](Cc2ccccc2)C(=O)N2CCC(C(=O)N[C@H](C(=O)O)C(C)O)CC2)cc1 (some centres undefined) 1.01% [at 102 µM]
O=C(NC1CCCC1)C(=O)c1c[nH]c2ccccc12 47.4% [at 102 µM]
CCOC(=O)C1=C(C)NC2=C(C(=O)CC(C)(C)C2)C1c1ccsc1 (centres undefined) 1.73% [at 12.7 µM]
CC1Cc2cc(S(=O)(=O)CCC(=O)Nc3ccc(F)c(Cl)c3)ccc2N1C(=O)C1CC1 (centres undefined) -7.75%
Cc1cc(C)cc(-n2c(SCC(=O)NCC3CCCO3)nc3c([nH]c4ccccc43)c2=O)c1 (centres undefined) 12%
CCOc1ccc2nc(NCCNC(=O)C(C)(C)C)c(C)cc2c1 13.8% [at 102 µM]
CCc1cccc(C)c1NC(=O)COC(=O)CC1CCCC1 -5.82% [at 102 µM]
Cc1ccc(Cl)cc1NC(=O)/C(C#N)=C\c1cn(Cc2ccc(F)cc2)c2ccccc12 13.7%
Cc1c(NS(=O)(=O)c2cc(C(=O)NCCc3ccc(F)cc3)cc(Cl)c2Cl)c(=O)n(-c2ccccc2)n1C -13.8% [at 102 µM]
CC(C)(C)OC(=O)N/N=C/c1cn(-c2ccccc2)nc1-c1cccnc1 3.66% [at 102 µM]
O=S(=O)(c1ccccc1)N1CCC(c2ccccc2)CC1 0.779% [at 2.33 µM]
Cc1cc(N2C(=O)C(=O)/C(=C(/O)c3ccc(Cl)cc3)C2c2cccc(Br)c2)no1 (centres undefined) -2.11%
Cc1cccc(NC(=S)NCCN(C2CCCCC2)C2CCCC2)c1 16.8%
O=C(Nc1ccccc1[N+](=O)[O-])C1C(c2ccccc2)=C1c1ccccc1 24.3% [at 0.501 µM]
O=C(NNC(=O)c1cccnc1)Nc1ccccc1 -81.4% [at 2.33 µM]
Cc1noc(/C=C/N(C)C)c1S(=O)(=O)N1CCCC(C(=O)Nc2cccc(F)c2)C1 (centres undefined) 2.19%
Cc1ccc(N(C)C(=O)C2CCN(S(=O)(=O)c3ccc4c(c3)CCCN4C(=O)C3CCC3)CC2)cc1 -3.25%
O=C(NCc1ccccc1Cl)C1=Cc2cc(Br)ccc2OC1 21.6%
O=C(NN1C(=O)C2C3C=CC(C4CC34)C2C1=O)c1ccc(Cl)cc1 (centres undefined) 7.55% [at 102 µM]
COC(=O)c1cc(NC(=O)c2cccnc2)ccc1N1CCOCC1 -2.27% [at 0.501 µM]
COc1cccc(OCC(O)CNC(=O)c2oc3c(C)c(C)ccc3c2C)c1 (centres undefined) 14.5% [at 102 µM]
Cn1nnnc1SCCCNCc1ccc(Cl)cc1 0.182%
CN(C)CCN(Cc1ccccc1)S(=O)(=O)c1csc(C(N)=O)c1 -0.651%
CCCC(NCC(=O)Nc1ccccc1C(=O)NC1CC1)c1ccccc1 (centres undefined) -2.12% [at 102 µM]
CCOc1cc(CNC(=O)c2sc3ncnc(N(C)C4CCCCC4)c3c2C)ccc1OC -2.1%
CCCCCn1c(=O)[nH]c2cc(C(=O)Nc3cc(C)cc(C)c3)ccc2c1=O 3.83%
COc1ccc(NC(=O)Cn2cc(C(=O)c3ccncc3)c(=O)c3cc(C)ccc32)cc1Cl 3.8% [at 12.7 µM]

Potency, active:
COc1ccc(CNc2ccc3c(c2)CCC3)cc1OC 39.8 µM
COc1ccc(N=Nc2c(-c3ccc(OC)cc3)[nH]oc2=O)cc1 39.8 µM
C[N+](C)(C)CCNC(=O)c1c(O)c2c([nH]c1=O)CCCC2 10 µM
O=C1c2ccccc2C(=O)c2c1cccc2N1CCN(Cc2ccccc2)CC1 10 µM
CCS(=O)(=O)Nc1cc(C(=O)OC)ccc1C(=O)OC 2.82 µM
CSc1nnc(-c2ccncc2)n1CCCN1CCCC1=O 50.1 µM
COc1ccc(N2CCN(C3CCCCC3NS(=O)(=O)c3ccccc3)CC2)cc1 (centres undefined) 22.4 µM
CCCC1(C(=O)OCC)NC(c2ccc(N(C)C)cc2)C2C(=O)N(c3ccc4c(c3)OCCO4)C(=O)C21 (centres undefined) 8.91 µM
CN1CCN(S(=O)(=O)c2ccc(N3CCN(c4ccccc4O)CC3)c([N+](=O)[O-])c2)CC1 39.8 µM
COC(=O)C1=C(C)NC(=O)/C1=C/c1ccc(CNS(=O)(=O)c2ccc(C)cc2)o1 50.1 µM
CCOc1ccc(N/C(N)=N/c2nc(C)c(C)c(=O)[nH]2)cc1 50.1 µM
Nc1cc(C(F)(F)F)ccc1N1CCOCC1 50.1 µM

Potency, inactive:
Cc1ccc(C)c(N2CCN(Cc3nnc(-c4ccccc4)o3)CC2)c1

— PubChem BioAssay AID504332 (National Center for Advancing Translational Sciences (NCATS), 2011)
